Assay results published in PubChem BioAssay (NCI).
This is part of a sample that, as a whole, favours compounds with a hit. Of some 79,000 tested, about 15% had one in any assay. A number with no mark means an inactive call. The source made the active and inactive calls. Rule as the data show it: active = growth inhibition above about 70%; inactive = the rest.

What was measured:
[1] = NCI Yeast Anticancer Drug Screen. Data for the rad50 strain (AID 155);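 also: 0% = growth of vehicle-only cultures of the same strain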; settings: S. cerevisiae rad50 strain growth inhibition, active compounds read high
Summary of the method: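 DNA repair mutant yeast, compound exposure, growth read-out; inhibition is taken relative to vehicle.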

[2] = NCI Yeast Anticancer Drug Screen. Data for the mec2-1 strain (AID 157); settings: S. cerevisiae mec2-1 strain, active compounds read high
Summary of the method: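 Cells of the genetically defined mec2-1 yeast strain are incubated with test compound. Inhibition of growth is calculated against vehicle-treated controls.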

[3] = NCI Yeast Anticancer Drug Screen. Data for the sgs1 mgt1 strain (AID 161);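 also: 0% = growth of cultures given vehicle only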; settings: S. cerevisiae sgs1 mgt1 strain, active compounds read high
Summary of the method: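 Mutant yeast exposed to compound; growth scored against vehicle-only wells.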

[4] = NCI Yeast Anticancer Drug Screen. Data for the cln2 rad14 strain (AID 165);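 also: 0% = growth equal to vehicle treated cultures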; settings: S. cerevisiae cln2 rad14 strain, active compounds read high
Summary of the method: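 The screen exposed genetically defined yeast (cln2 rad14) to test compounds and scored growth inhibition relative to vehicle-treated controls.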

[5] = NCI Yeast Anticancer Drug Screen. Data for the bub3 strain (AID 167); settings: S. cerevisiae bub3 mutant strain, active compounds read high
Summary of the method: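 In this screen, a yeast mutant lacking normal mitotic checkpoint function is challenged with compound. Relative growth versus vehicle gives the inhibition value.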

[6] = NCI Yeast Anticancer Drug Screen. Data for the mlh1 rad18 strain (AID 175); settings: S. cerevisiae mlh1 rad18 strain growth inhibition, active compounds read high
Summary of the method: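 Compound-treated yeast growth, normalised to vehicle controls. Strain bears defined DNA repair mutations.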

[7] = at 5.0 µM (retest, dose inferred, filed as 0.5)
[8] = at 50.0 µM (retest, dose inferred, filed as 5.0)

Row | SMILES | growth inhibition [1, 7] | growth inhibition [1, 8] | growth inhibition ([1]; at 50.0 µM) | growth inhibition [2, 7] | growth inhibition [2, 8] | growth inhibition ([2]; at 50.0 µM) | growth inhibition [3, 7] | growth inhibition [3, 8] | growth inhibition ([3]; at 50.0 µM) | growth inhibition [4, 7] [%] | growth inhibition [4, 8] | growth inhibition ([4]; at 50.0 µM) | growth inhibition [5, 7] | growth inhibition [5, 8] | growth inhibition ([5]; at 50.0 µM) | growth inhibition [6, 7] | growth inhibition [6, 8] | growth inhibition ([6]; at 50.0 µM)
1 | O=C(O)CCC/C(=N\Nc1ccccc1)C(=O)O | 5% | 97% (active) | 98.5% (active) | 2% | 99% (active) | 99.2% (active) | 6% | 97% (active) | 98.7% (active) | 0 | 99% (active) | 97.4% (active) | 1% | 98% (active) | 99% (active) | 7% | 98% (active) | 98.3% (active)
2 | CC1(c2ccc3ccccc3c2)C(C#N)(C#N)C1(C#N)C#N | 87% (active) | 92% (active) | 91.4% (active) | 94% (active) | 94% (active) | 92% (active) | 97% (active) | 96% (active) | 88% (active) | 62 | 93% (active) | 83.2% (active) | 96% (active) | 93% (active) | 91.2% (active) | 97% (active) | 93% (active) | 87.7% (active)
3 | CCOC(=O)C1(Br)CCN(S(=O)(=O)c2ccc(C)cc2)c2ccccc2C1=O (stereo not given) | 1% | 90% (active) | 96.5% (active) | 10% | 97% (active) | 98% (active) | -7% | 96% (active) | 97.8% (active) | -6 | 66% | 95.2% (active) | -3% | 95% (active) | 97.5% (active) | 18% | 97% (active) | 98.4% (active)
4 | O=C(c1ccccc1)C(Br)C(Br)c1ccc(Cl)c(Cl)c1 (stereo not given) | 67% | 96% (active) | -8.65% | 69% | 98% (active) | 24.3% | 92% (active) | 97% (active) | 60.1% | 39 | 97% (active) | -16.2% | 87% (active) | 98% (active) | 13.1% | 73% (active) | 97% (active) | 77.8% (active)
5 | Cc1ccc(S(=O)(=O)N/N=C2/CCC3(O)CC2(C)CCC2[C@H]3CC2(C)C)cc1 (stereo not given in full) | 17% | 72% (active) | 66.7% | -7% | 83% (active) | 57.2% | 1% | 54% | 70.2% (active) | 13 | 69% | 83.8% (active) | 2% | 86% (active) | 75% (active) | 5% | 88% (active) | 70.7% (active)
6 | CC(C)CCCC(C)C1CCC2(C)C3=CCC4C(C)(CCC(O)C4(C)C)C3=CCC12C (stereo not given) | 0% | 83% (active) | 89% (active) | -18% | 94% (active) | 73% (active) | 11% | 95% (active) | 98% (active) | -8 | 84% (active) | 97.7% (active) | -6% | 95% (active) | 93.3% (active) | 21% | 97% (active) | 90.8% (active)
7 | CCCNCC/C=C/[Si](C)(C)C | -17% | 99% (active) | 98.7% (active) | -9% | 99% (active) | 96.5% (active) | -3% | 99% (active) | 97.6% (active) | 4 | 99% (active) | 98.5% (active) | -2% | 99% (active) | 98.8% (active) | 10% | 99% (active) | 98.8% (active)
8 | Fc1ccc2[nH]ccc2c1 | 9% | 41% | 55.5% | -22% | 13% | 28.8% | 5% | 19% | 60.6% | 9 | 47% | 34.4% | 2% | 62% | 62.3% | -19% | 44% | 49.3%
9 | CC(C)(C)c1ccc(-c2nnc(SCc3ccc(Cl)cc3)n2-c2cccc(C(F)(F)F)c2)cc1 | -14% | -34% | 52.6% | -20% | -26% | 5.9% | -13% | -30% | -3.2% | 9 | -14% | -20.9% | 7% | -9% | 14.4% | -28% | -29% | -19.6%
10 | COC(=O)C(=O)C(=O)C1CCCC(c2ccccc2)C1=O (stereo not given) | 1% | 96% (active) | 96.3% (active) | 0% | 97% (active) | 98% (active) | 1% | 53% | 71.6% (active) | 2 | 98% (active) | 94.8% (active) | -11% | 98% (active) | 97.8% (active) | -10% | 97% (active) | 96.4% (active)
